Laboratory results reported in PubChem BioAssay AID488841 (Sanford-Burnham Center for Chemical Genomics, 2010).
The whole screen tested about 1,400 compounds, of which about 380 (27%) were called active. This is one part of the list. A number with no mark means an inactive call.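 How the source made its calls: active means mean inhibition above 50% across duplicate retests at 10 µM; inactive means the rest.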

Assay: inhibition of NALP1/ASC/caspase-1 reporter signal in yeast, confirmation, NALP1 inhibitor project, S. cerevisiae, luminescence, single concentration (AID 488841);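 further: plate controls were DMSO in galactose medium for no effect and cells in plain SD medium for full effect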
Settings: S. cerevisiae NALP1/ASC/Caspase-1 reporter, beta-gal luminescence; at 10 µM; stronger effect = higher value

Row | Compound | inhibition
1 | CCSc1ncc(/C=N/Nc2ccccc2)n1C | 68.9% (active)
2 | Cc1ccc2oc(-c3ccc(NC(=O)c4cccnc4)cc3)nc2c1 | 44.6%
3 | CC1(C)Cc2c(c(N3CCOCC3)nc3sc4c(NCCN5CCOCC5)nnnc4c23)CS1 | 27.2%
4 | Cn1nc(-c2ccccc2)c(-c2nc(-c3ccc(Cl)cc3)no2)c1Cl | 16.6%
5 | c1csc(CNc2nc3ccccc3n2CCN2CCOCC2)c1 | 33.5%
6 | CCN(CC)c1ccc(NC(=O)Cn2cc3c(n2)CCC(C)C3)c(C)c1 (centres undefined) | 50.9% (active)
7 | C/C(=N\N1CCN(c2ccc(Cl)cc2)CC1)c1ccco1 | 23.6%
8 | O=C(NN1C(=O)c2cc(Br)ccc2NC1c1cc(Br)cc(Br)c1O)c1ccncc1 (centres undefined) | 64.8% (active)
9 | O=C(Cn1cccc(C(F)(F)F)c1=O)c1ccc(Cl)cc1 | 22%
10 | Cc1ccc(N2C(=O)c3ccc(C(=O)O)cc3C2=O)cc1C | 28.4%
11 | CCOC(=O)C1CCN(C(=O)c2cc3cc4cc(OC)ccc4nc3o2)CC1 | 45.9%
12 | CC(C)OC(=O)COc1ccc(-c2ccccc2)cc1 | 25.2%
13 | O=C(CCCN1C(=O)c2ccccc2C1=O)Oc1ccc(Cl)cc1 | 37.3%
14 | Cc1cc(N/N=C/c2ccccc2)nc(NCc2ccccc2)n1 | 58.4% (active)
15 | Cn1c(=O)c2c(nc(Sc3ncccn3)n2Cc2ccccc2Cl)n(C)c1=O | 29.4%
16 | C=C(C)C(=O)Nc1nnc(-c2cccs2)s1 | 55.5% (active)
17 | COc1ccc(-c2cc(-c3cc(OC)ccc3O)[nH]n2)cc1 | 49.4%
18 | CCCCN(C)C(=O)c1nc2ccccn2c1CNCCCn1ncc2ccccc21 | 16.4%
19 | O=C1c2ccsc2SCCN1Cc1c(Cl)cccc1Cl | 53.7% (active)
20 | O=C(CSCc1cnn(-c2ccccc2)c1-n1cccc1)NCc1ccc2c(c1)OCO2 | 50% (active)
21 | Oc1oc(-c2ccccc2)nc1C=Nc1cccc2ccccc12 | 40.1%
22 | O=c1cc(CSc2ccc(Cl)cc2)[nH]c2[nH]n(-c3ccccc3)c(=O)c12 | 29.9%
23 | C=C1SC(Nc2c(C)cccc2C)=NC12CCCCC2 | 29.4%
24 | CCCCCCNc1nc(NCc2ccco2)nc(OCC)n1 | 52.5% (active)
25 | O=C1CN(c2nnnn2-c2ccccc2)CCN1 | 35%
26 | COc1ccc(C2=C/C(=C/c3cccnc3)C(=O)O2)cc1OC | 40.3%

Row | Compound | inhibition
27 | Clc1ccc(SCCCCN2CCOCC2)cc1 | 33%
28 | CSc1ccc(/C=C/C(=O)c2ccc(O)cc2)cc1 | 61.5% (active)
29 | COc1ccc(C(=O)/C=C/c2ccc(OC)c(CN3CCOCC3)c2)cc1 | 63.4% (active)
30 | Oc1c(I)cc(Cl)c2cccnc12 | 56.2% (active)
31 | CN1CCN(S(=O)(=O)c2ccc(NC(=S)NC(=O)C(C)(C)C)cc2)CC1 | 26.6%
32 | Cc1cccc(OC(=O)c2cn(C)nc2C(F)(F)F)c1C | 43.7%
33 | COc1cccc(-c2nn(C)c3sc(C(=O)N4CCOCC4)cc23)c1 | 35.3%
34 | COc1ccc(-c2nc3cnccn3c2Nc2ccc(C)cc2)cc1 | 38.7%
35 | Cc1cccc(C)c1NC(=O)CSc1nc2ccccc2c(=O)[nH]1 | 31.1%
36 | CCn1cc(C(=O)O)c(=O)c2cc(F)c(N3CCNCC3)cc21 | 27.4%
37 | Cc1ccc(S(=O)(=O)NC2=NCN(CCOC(=O)c3ccc([N+](=O)[O-])cc3)CN2)cc1 | 22.2%
38 | N#CC1(C#N)CC(C=O)=C(N)C1(C#N)CC(=O)C12CC3CC(CC(C3)C1)C2 (centres undefined) | 36.1%
39 | COC(=O)c1cc(=O)n(-c2ccccc2)c(=Nc2ccccc2)s1 | 49.4%
40 | Cn1c(/C(C#N)=C/C2CC=CCC2)nc2ccccc21 (centres undefined) | 37%
41 | COc1ccc(CNc2cccc(F)c2)cc1Br | 62% (active)
42 | Cc1nc2ccc(NC(=O)c3cc([N+](=O)[O-])cc([N+](=O)[O-])c3Cl)cc2s1 | 40.5%
43 | O=C(NC(CO)Cc1ccc([N+](=O)[O-])cc1)C(Cl)Cl (centres undefined) | 29.8%
44 | CN(c1ccccc1)c1ccc(/C=C/[N+](=O)[O-])cc1 | 95% (active)
45 | CCCc1cc(C(=O)Nc2c(C)n(C)n(-c3ccccc3)c2=O)no1 | 23.7%
46 | O=S(=O)(CC(CN1CCCCC1)N1CCCCC1)c1ccc2ccccc2c1 (centres undefined) | 39.3%
47 | CC(C)CC(=O)N1CCN(c2ccc([N+](=O)[O-])cc2Cl)CC1 | 37.5%
48 | COc1ccc2c(c1)NC(=O)CC(c1ccccc1)=N2 | 43.5%
49 | c1ccc(-c2ccc(-c3cn4c(n3)CCC4)cc2)cc1 | 85.2% (active)
50 | O=C(NC(=O)N1CCN(c2ccc(F)cc2)CC1)c1ccccc1 | 32.6%
51 | COc1cccc(N2C(=O)C(O)=C(C(C)=O)C2c2ccc(OC)c(OC)c2)c1 (centres undefined) | 33.1%
52 | O=C(Nc1nc(-c2ccco2)c(-c2ccco2)s1)C1CCC1 | 39%

Row | Compound | inhibition
53 | Cc1ccc(NC(=O)Cn2cccc2)c(C)c1 | 27.8%
54 | CC(=O)Nc1sc2c(c1-c1nc3ccccc3s1)CCN(C(C)C)C2 | 92.9% (active)
55 | O=C1C(Nc2ccccc2)=C/C(=N/S(=O)(=O)c2cccs2)c2ccccc21 | 49.6%
56 | Brc1cccc(OCCN2CCCCC2)c1 | 44.9%
57 | O=C(Nc1nccs1)c1sc2ccccc2c1Cl | 61.4% (active)
58 | O=c1c2c(C(F)(F)F)cc(C(F)(F)F)nc2[nH]n1-c1ccccc1 | 37.9%
59 | COc1ccc(-c2nc(CCNC(=O)c3cccs3)cs2)cc1 | 41.9%
60 | COc1cc(-c2nc(C(F)(F)F)c(OC)o2)cc(OC)c1OC | 28.9%
61 | O=C(O)c1ccc(S(=O)(=O)/N=C2\C=C(Nc3ccccc3F)C(=O)c3ccccc32)cc1 | 98.8% (active)
62 | O=[N+]([O-])c1ccc(-n2nnnc2-c2ccccc2)cc1 | 0.15%
63 | O=C(CN(Cc1ccccc1)S(=O)(=O)c1ccc(S(=O)(=O)N2CCOCC2)cc1)Nc1ccccc1 | 27.6%
64 | O=c1cc(-c2ccccc2)[nH]c2nc3ccccc3n12 | 39.5%
65 | NC(=O)/C=C\C(=O)Nc1cccc(C(F)(F)F)c1 | 71.8% (active)
66 | O=C1C2C(C(=O)N1/N=C/c1cc(Br)cc([N+](=O)[O-])c1O)C1C=CC2C12CC2 (centres undefined) | 59.4% (active)
67 | Cc1cc(N/N=C/c2ccc(Cl)cc2)nc(NCc2ccccc2)n1 | 33.7%
68 | Cc1ccc(C)c(NC(=O)c2ccc(OC(=O)c3ccco3)cc2)c1 | 36.8%
69 | Cc1ccccc1Nc1cc(C)c2c(O)cccc2n1 | 65.8% (active)
70 | COc1ccccc1OCC(=O)N/N=C/C=C/c1ccc([N+](=O)[O-])o1 | 32.6%
71 | CS/C(=N\S(=O)(=O)c1cccs1)Nc1ccc(Br)cc1F | 52% (active)
72 | COCCn1c(SCC(=O)NC(=O)NC(C)(C)C)nc2ccccc21 | 27.5%
73 | COc1ccc(N2CCN(CC(=O)NC(=O)NCc3ccco3)CC2)cc1 | 28.6%
74 | COc1ccc(CCNC(=O)c2sc3cc(C)ccc3c2Cl)cc1 | 35.8%
75 | O=C1c2ccccc2C(=O)c2c1ncn2-c1ccccc1 | 24.1%
76 | CCN1CCN(Cc2cccc(Oc3ccccc3)c2)CC1 | 34.3%
77 | CC1CCc2nc3sc4c(c3c(N)c2C1)CCCC4 (centres undefined) | 56.2% (active)
78 | O=C(Nc1nc2c(c(=O)[nH]1)CCCC2)C1CC1 | 27%

Row | Compound | inhibition
79 | COc1ccc(S(=O)(=O)N(CC(=O)N2CCOCC2)Cc2ccccc2)cc1C | 22.4%
80 | O=C(CSc1nnnn1C1CCCCC1)N1c2ccccc2Sc2ccccc21 | 35.8%
81 | CC1Cc2ccccc2N1CC(=O)Nc1ccc2c(c1)OC(F)(F)O2 (centres undefined) | 30.3%
82 | C/C(=N\NC(=O)c1c[nH]c2ccccc12)c1ccco1 | 26.3%
83 | O=C(CCNC(=O)c1ccccc1Cl)Nc1ccc2c(c1)OCO2 | 22.9%
84 | COCc1cc(=O)[nH]c(/N=C(\N)Nc2cccc(C)c2)n1 | 21.6%
85 | CCOC(=O)c1nc(C)sc1-c1ccnn1S(=O)(=O)c1ccc(C)cc1 | 29.4%
86 | Cc1cc(C)c(S(=O)(=O)Nc2ccc(OCC(=O)O)cc2)c(C)c1 | 27.6%
87 | Cc1cccc2sc(N(CCCN(C)C)C(=O)CCS(=O)(=O)c3ccccc3)nc12 | 69.6% (active)
88 | O=C1O/C(=C/c2ccccc2)c2ccccc21 | 73.8% (active)
89 | COC(=O)c1ccc(NC(=O)C(=O)N2CCCC2)cc1 | 45.1%
90 | CC1(C)CC(=O)c2cc(C(=O)O)c(=O)n(-c3ccccc3)c2C1 | 32%
91 | CC(C)CC(=O)N1CCN(S(=O)(=O)c2ccccc2)CC1 | 24.9%
92 | Cc1cc(C)cc(NS(=O)(=O)c2ccc(NC(=S)NC(=O)c3ccc(Br)o3)cc2)c1 | 45.4%
93 | COc1cc(C2SCC(=O)N2CCCN(C)C)cc(OC)c1OC (centres undefined) | 17.5%
94 | c1ccc(-c2c(-c3ccccc3)n(Cc3ccco3)c3ncnc(NCCCn4ccnc4)c23)cc1 | 38%
95 | CCc1ccc(CC(=S)N2CCOCC2)cc1 | 42.3%
96 | CCCSc1nnc(C(C)C)n1N | 21.8%
97 | O=S(=O)(CC(CN1CCCC1)N1CCCC1)c1ccc2ccccc2c1 (centres undefined) | 21.4%
98 | Cc1oc(C(=O)O)cc1COc1ccc2c3c(c(=O)oc2c1)CCC3 | 14.6%
99 | Cc1ccc(C)c(NC(=O)CSc2nnc(-c3ccccc3)o2)c1 | 32.8%
100 | CCOC(=O)c1cc([N+](=O)[O-])c([N+](=O)[O-])cc1NC(C)=O | 24.9%
101 | O=C(O)CC(Cn1cnnn1)c1ccccc1 (centres undefined) | 25.9%
102 | O=C(N/N=C\c1cccc([N+](=O)[O-])c1O)C1COc2ccccc2O1 (centres undefined) | 56.7% (active)
103 | CS(=O)(=O)n1nc(-c2ccc(Cl)cc2)nc1SCc1ccccc1 | 36.2%
104 | CC1=C/C(=N\OS(=O)(=O)c2ccccc2)C(C(C)C)=CC1=O | 88.5% (active)
